Experimental data from PubChem BioAssay (NCI).
This is part of a sample that, as a whole, favours compounds with a hit. Of some 83,000 tested, about 20% had one in any assay.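 In brief: 96-well plates, 48 h treatment, single concentration, percent growth endpoint.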 Active and inactive are the calls of the source. Rule for the calls: active = growth percent below 10; inactive = the rest.

How the values were obtained:
Test in all cases: NCI-60 one-dose screen, 48 h (100 = growth as untreated, 0 = no growth, -100 = all killed)
Conditions in all cases: 10 µM unless noted
T-47D breast = test system: T-47D breast
BT-549 breast = test system: BT-549 breast
MDA-MB-435 melanoma = test system: MDA-MB-435 melanoma
MCF7 breast = test system: MCF7 breast
HCT-116 colon = test system: HCT-116 colon
HCC-2998 colon = test system: HCC-2998 colon
KM12 colon = test system: KM12 colon
SW-620 colon = test system: SW-620 colon

Measured: growth

CC(C)(C#N)N1CCN(c2ccccc2Cl)CC1
inactive: T-47D breast 102% | BT-549 breast 98.1% | MDA-MB-435 melanoma 97.3% | MCF7 breast 106% | HCT-116 colon 98.4% | HCC-2998 colon 91.4% | KM12 colon 106%

CC1(C)CCCN1CCCN1c2ccccc2Sc2ccc(Cl)cc21
inactive: T-47D breast 68.5% | BT-549 breast 56.3% | MDA-MB-435 melanoma 51.5% | SW-620 colon 79.9% | MCF7 breast 45.3% | HCT-116 colon 33.3% | KM12 colon 56.1%

CCCc1cc2c(cc1Br)OCO2
inactive: BT-549 breast 82.7% | MDA-MB-435 melanoma 110% | SW-620 colon 112% | MCF7 breast 95% | HCT-116 colon 84.5% | KM12 colon 113%

CCN(CCNc1cc(OC)cc2cccnc12)CCc1ccccc1
inactive: BT-549 breast 87.6% | MDA-MB-435 melanoma 104% | SW-620 colon 70.7% | HCT-116 colon 59.8% | HCC-2998 colon 88.5% | KM12 colon 85.6%
active: MCF7 breast 0.943%

O=C(Nc1ccccc1)Oc1ccccc1-c1ccccc1
inactive: BT-549 breast 76.3% | MDA-MB-435 melanoma 99.9% | SW-620 colon 99.5% | MCF7 breast 95.5% | HCT-116 colon 77.6% | HCC-2998 colon 107% | KM12 colon 107%

O=C(/C=C\c1ccc(OCCCCCC[P+](c2ccccc2)(c2ccccc2)c2ccccc2)cc1)c1ccc2c(c1)OCCO2
inactive: HCC-2998 colon 32.5%
active: BT-549 breast -16.9% | MDA-MB-435 melanoma -29.8% | SW-620 colon -41.4% | MCF7 breast 5.09% | HCT-116 colon -73.1% | KM12 colon -76.4%

COc1cc(NCCN(CC(C)C)C2CCCC2)c2ncccc2c1
inactive: BT-549 breast 98.8% | MDA-MB-435 melanoma 111% | SW-620 colon 72.2% | MCF7 breast 42% | HCT-116 colon 63.4% | HCC-2998 colon 87.5% | KM12 colon 86.1%

Cc1cc(C)c(C=O)c(C)c1
inactive: BT-549 breast 91.4% | MDA-MB-435 melanoma 103% | SW-620 colon 95% | MCF7 breast 106% | HCT-116 colon 83.1% | HCC-2998 colon 108% | KM12 colon 105%

CC(C)CN(C(=O)c1ccc(Cl)cc1)c1c(N)n(CC(C)C)c(=O)[nH]c1=O
inactive: T-47D breast 105% | MDA-MB-435 melanoma 112% | SW-620 colon 100% | MCF7 breast 95% | HCT-116 colon 96.2% | HCC-2998 colon 106% | KM12 colon 102%

O=c1[nH]c2c(s1)CCCC2CN1CCCCC1 (stereo not drawn)
inactive: BT-549 breast 72.6% | MDA-MB-435 melanoma 107% | SW-620 colon 114% | MCF7 breast 96.3% | HCT-116 colon 76.8% | HCC-2998 colon 100% | KM12 colon 108%

COc1ccc(Cl)cc1NC(=O)c1c(NC(=O)C(F)(F)C(F)(F)F)sc2c1CCCCC2
inactive: SW-620 colon 12.8% | HCC-2998 colon 15.9%
active: BT-549 breast -4.71% | MDA-MB-435 melanoma 8.76% | MCF7 breast 4.9% | HCT-116 colon -0.0954% | KM12 colon 3.84%

Cc1ccccc1C(c1ccccc1)c1ccccc1C
inactive: BT-549 breast 86.1% | MDA-MB-435 melanoma 105% | SW-620 colon 97.7% | MCF7 breast 98.8% | HCT-116 colon 73.2% | HCC-2998 colon 101% | KM12 colon 98.2%

COc1cc(/C=C/C(=O)c2c(C)oc3nc[nH]c(=O)c23)ccc1O
inactive: BT-549 breast 100% | MDA-MB-435 melanoma 102% | SW-620 colon 100% | MCF7 breast 90.2% | HCT-116 colon 102% | HCC-2998 colon 100% | KM12 colon 103%

CCCOc1nc(SCCC)nc2c1cnn2-c1ccccc1
inactive: T-47D breast 115% | MDA-MB-435 melanoma 104% | SW-620 colon 103% | MCF7 breast 101% | HCT-116 colon 105% | KM12 colon 105%

O=C(O)CNC(=O)CN1C(=O)c2ccccc2C1=O
inactive: BT-549 breast 89.5% | MDA-MB-435 melanoma 107% | SW-620 colon 105% | MCF7 breast 96.3% | HCT-116 colon 89.3% | HCC-2998 colon 106% | KM12 colon 115%

CN(C)Cc1c(-c2ccccc2)[nH]c2ccccc12
inactive: BT-549 breast 75.3% | MDA-MB-435 melanoma 105% | SW-620 colon 99.6% | MCF7 breast 81.8% | HCT-116 colon 67.9% | HCC-2998 colon 98.2% | KM12 colon 96.7%

COc1cc(NCC(O)CN(CC(C)C)CC(C)C)c2nc(C)ccc2c1 (stereo not drawn)
inactive: BT-549 breast 90.9% | MDA-MB-435 melanoma 105% | SW-620 colon 92.7% | HCT-116 colon 97.3% | HCC-2998 colon 89.9% | KM12 colon 75.5%
active: MCF7 breast -11.4%

CCC(C)N(CCNc1cc(OC)cc2cccnc12)CCC(C)C (stereo not drawn)
inactive: BT-549 breast 90.8% | MDA-MB-435 melanoma 107% | SW-620 colon 58.4% | MCF7 breast 25.7% | HCT-116 colon 64.9% | HCC-2998 colon 79.1% | KM12 colon 77.6%

CC(=O)OCC(=O)[C@@]1(O)CC[C@H]2[C@@H]3CC(=C(Br)Br)C4=CC(=O)CC[C@]4(C)[C@H]3C(=O)C[C@@]21C
inactive: BT-549 breast 73.5% | MDA-MB-435 melanoma 100% | SW-620 colon 95.3% | MCF7 breast 84.4% | HCT-116 colon 68.3% | HCC-2998 colon 95.8% | KM12 colon 93.6%

COc1ccccc1/C=C1\Oc2cc(OCCCN3CCCC3)ccc2C1=O
inactive: BT-549 breast 94.8% | MDA-MB-435 melanoma 91.4% | SW-620 colon 73% | MCF7 breast 80% | HCT-116 colon 50.9% | HCC-2998 colon 102% | KM12 colon 98.3%

O=C(Nc1ccc(F)cc1)c1c(NC(=O)C(F)(F)F)sc2c1CCCCC2
active: BT-549 breast -2.41% | MDA-MB-435 melanoma 3.22% | MCF7 breast 3.61% | HCT-116 colon 1.79% | KM12 colon 2.08%
inactive: SW-620 colon 11.6% | HCC-2998 colon 10.1%

CCN(CC)CCCC(Nc1c2ccc(Cl)cc2nc2ccc(OC)cc12)c1ccc(Cl)cc1 (stereo not drawn)
inactive: BT-549 breast 43.4%
active: MDA-MB-435 melanoma -88.2% | SW-620 colon -75.8% | MCF7 breast -73.8% | HCT-116 colon -88.8% | KM12 colon -56.9%

CCCCc1ccc(Nc2nnc(SCC(=O)NC(=O)NCC)s2)cc1
inactive: T-47D breast 128% | MDA-MB-435 melanoma 104% | SW-620 colon 102% | MCF7 breast 101% | HCT-116 colon 93.6% | HCC-2998 colon 105% | KM12 colon 102%

COc1ccc(-c2c[nH]c(C(=O)O)c2-c2cc(OC)c3c(c2OC)OCO3)cc1
inactive: BT-549 breast 103% | MDA-MB-435 melanoma 104% | SW-620 colon 103% | MCF7 breast 103% | HCT-116 colon 106% | KM12 colon 105%

CCNC(=O)c1[nH]cc(-c2ccc(OC)cc2)c1-c1cc(OC)cc(OC)c1
inactive: BT-549 breast 90.2% | MDA-MB-435 melanoma 84.3% | SW-620 colon 101% | MCF7 breast 99.5% | HCT-116 colon 82.3% | HCC-2998 colon 102% | KM12 colon 89.9%

Cn1ncc2c(Nc3ccccc3Cl)nc(Cl)nc21
inactive: T-47D breast 99.7% | MDA-MB-435 melanoma 113% | SW-620 colon 126% | MCF7 breast 104% | HCT-116 colon 99.4% | HCC-2998 colon 109% | KM12 colon 126%
